Laboratory results taken from PubChem BioAssay AID504652 (National Center for Advancing Translational Sciences (NCATS), 2011).
Several values for one entry are separate records, joined by “and”; a condition that tells them apart may be missing. Equal values may be shown once. Out of some 360,000 compounds screened, about 11,000 (3.1%) were called active. The sample holds actives, similar compounds and a random draw of the others, so the mix is not that of the screen. Cut-off read from the data, not from the text of the source: active = activity change below about -30%; inactive = the rest. Some structures have more than one record in an assay (separate samples or runs), and their calls can disagree.

target: D(1A) dopamine receptor (Homo sapiens) (UniProt P21728); experiment: Antagonist of Human D 1 Dopamine Receptor: qHTS; conditions: HEK293 TREx D1 cells, calcium flux, dopamine EC80; at 10 µM; stronger effect = lower value
Sequence (P21728 whole entry, looked up): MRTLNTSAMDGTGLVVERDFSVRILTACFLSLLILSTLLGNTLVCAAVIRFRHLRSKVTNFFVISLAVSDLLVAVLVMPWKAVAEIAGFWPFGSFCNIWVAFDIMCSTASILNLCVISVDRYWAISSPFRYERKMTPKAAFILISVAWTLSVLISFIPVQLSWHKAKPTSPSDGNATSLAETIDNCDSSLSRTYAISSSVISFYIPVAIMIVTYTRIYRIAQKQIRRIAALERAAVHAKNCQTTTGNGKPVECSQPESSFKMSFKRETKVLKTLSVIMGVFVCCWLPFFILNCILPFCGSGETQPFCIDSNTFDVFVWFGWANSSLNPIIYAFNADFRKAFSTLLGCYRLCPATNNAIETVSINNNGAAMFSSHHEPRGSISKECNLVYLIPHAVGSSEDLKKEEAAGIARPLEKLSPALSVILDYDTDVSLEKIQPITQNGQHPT
Outline: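 Allosteric or orthosteric antagonism assessed as attenuation of the calcium response to EC80 dopamine, added 180 s after compound, in induced HEK293 Trex D1 cells loaded with no-wash calcium dye.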
% is set by controls: 0 for no effect and ±100 for the full control effect.

| Structure (SMILES) | activity change, negative = inhibition |
| --- | --- |
| COc1ccc(Nc2ncc(C(=O)Nc3cc(C)ccc3OC)c3ccccc23)cc1 | -5.45% (inactive) |
| Cc1cccc(N2CCN(C(=O)c3cnc(N4CCCC4)nc3C)CC2)c1C | 10% (inactive) |
| COc1ccc(S(=O)(=O)NCc2cccn2Cc2cccc(C)c2)cc1Cl | -21.8% (inactive) |
| CCOC(=O)c1[nH]c2ccc(OC)cc2c1NC(=O)N1CCOCC1 | -7.34% (inactive) |
| CCC(=O)Nc1c(S(=O)(=O)c2ccccc2)c2nc3ccccc3nc2n1Cc1ccccc1 | -7.1% (inactive) |
| COc1cc2[nH]c(=O)n(Cc3ccc(C(=O)NC4CCN(Cc5ccccc5)CC4)cc3)c(=O)c2cc1OC | 8.55% (inactive) |
| Cc1n[nH]c(C)c1S(=O)(=O)N1CCCC(C(=O)Nc2ccc(Br)cc2)C1 (stereo not drawn) | 2.22% (inactive) and -57.1% (active) |
| Cc1cc(F)ccc1NS(=O)(=O)c1ccc(-n2cccn2)cc1 | -14% (inactive) |
| CCN(CCCNC(=O)c1cc2cc3cc(OC)ccc3nc2s1)c1ccccc1 | -2.73% (inactive) |
| Cc1nc2ccc(S(=O)(=O)NC(C(=O)NCc3ccccc3Cl)C(C)C)cc2s1 (stereo not drawn) | 18.5% (inactive) |
| COc1ccc(-c2cc(-c3nc(-c4cc(OC)c(OC)c(OC)c4)no3)[nH]n2)c(OC)c1 | 27% (inactive) |
| Cc1c(C(=O)Nc2cccc(-c3nnc4n3CCCCC4)c2)oc2ccccc12 | -14.2% (inactive) |
| CCCCOc1ccc(CSC(=N)N)cc1[N+](=O)[O-] | 25.1% (inactive) |
| O=C(NCCc1c[nH]c2ccc(Cl)cc12)c1ccc([N+](=O)[O-])cc1 | -40.2% (active) |
| CN1CCOc2cc(S(=O)(=O)N3CCN(S(=O)(=O)c4c(F)cccc4F)CC3)cnc21 | 1.83% (inactive) |
| Cc1cccc(NC(=O)c2ccc(F)c(S(=O)(=O)N(C)C3CCCCC3)c2)c1 | 4.16% (inactive) |
| COC(=O)c1ccc(-c2noc(CN(Cc3ccccn3)CC3CCCO3)n2)cc1 (stereo not drawn) | -16.4% (inactive) |
| Cc1ccc(C(=O)CSc2nc(-c3ccccc3)nc3c2CCCC3)c(C)c1 | 17.2% (inactive) |
| Cc1cc(-c2ccc(S(=O)(=O)N3CCN(c4cccc(C(F)(F)F)c4)CC3)s2)on1 | -24.5% (inactive) |
| O=C(CSc1oc(-c2ccccc2)nc1S(=O)(=O)c1ccc(Br)cc1)NC1CCCCC1 | 8.79% (inactive) |
| CCN(CCn1cccn1)Cc1nc(-c2ccc(C(=O)OC)cc2)no1 | -44.5% (active) |

| Structure (SMILES) | activity change, negative = inhibition |
| --- | --- |
| CCNS(=O)(=O)c1ccc(NC(=O)CSc2nc(-c3ccco3)cc(C(F)(F)F)n2)cc1 | 7% (inactive) |
| COC(=O)CC1=NN(c2nc(C)cc(C)n2)C(=O)C1 | 3.03% (inactive) |
| Cc1ccc(-c2nc(Cn3c(=O)cc(-c4ccccc4)c4c(C)nn(C)c43)c(C)o2)cc1 | 12% (inactive) |
| CC1CCN(S(=O)(=O)c2ccc3c(ccn3CC(=O)O)c2)CC1 | -15% (inactive) |
| O=c1c(NCc2cccs2)nccn1-c1ccccc1 | -12.1% (inactive) |
| Cc1nc2cc(NC(=O)Nc3cccc(F)c3)ccc2n1C | -4.15% (inactive) |
| CCOc1ccc(CN2CCN(Cc3c[nH]c4ccccc34)CC2)cc1 | 4.58% (inactive) |
| Cc1ccc(Cn2ncc3c4sc(C)cc4n(C)c3c2=O)c(C)c1 | 7.1% (inactive) |
| COc1ccccc1CNc1nc2ccc(Cl)cc2n2cnnc12 | 31.1% (inactive) |
| CCOc1ccc(CNC(=O)c2ccc3c(c2)nnn3C2CCCC2)cc1 | -28.9% (inactive) |
| CCOc1ccc(S(=O)(=O)N2CCC(C(=O)OCc3ccc(OC)cc3)CC2)cc1 | -16.6% (inactive) |
| COc1ccc(-n2c(SCC(N)=O)nc3c(oc4ccccc43)c2=O)cc1 | 10.8% (inactive) |
| Cc1ccc(CSc2ccc(S(=O)(=O)N3CCCCC3)cn2)cc1 | 2.76% (inactive) |
| COc1ccc(C)cc1Nc1nc2ccccc2c2nnc(C)n12 | 1.83% (inactive) |
| Cc1cccc(N2CCN(C(=O)CCSCc3ccccc3F)CC2)c1C | 10% (inactive) |
| Cc1ccc(Nc2c3c(nc4ccccc24)CCC3)cc1 | -39.1% (active) |
| Cn1nc(C(F)(F)F)c2cc(C(=O)N3CCOCC3)sc21 | 6.73% (inactive) |
| COC(=O)c1cc(C(=O)NC(C)C2CC3CCC2C3)cc([N+](=O)[O-])c1 (stereo not drawn) | -60.3% (active) |
| O=C1C(=O)N(CCCO)C(c2ccccc2)/C1=C(\O)c1ccc(Br)cc1 (stereo not drawn) | -7% (inactive) |
| Cc1ccc(OCC(=O)OC(C)CN(C)Cc2ccccc2)cc1 (stereo not drawn) | -3.69% (inactive) |
| Cc1ccc2oc(=O)c3cnn(CC(=O)N4CCN(c5cccc(Cl)c5)CC4)c3c2c1 | 4.75% (inactive) |

| Structure (SMILES) | activity change, negative = inhibition |
| --- | --- |
| CCOc1ccc(C(=O)Nc2ccc(S(=O)(=O)NCC3CCCO3)cc2)cc1OCC (stereo not drawn) | -38.2% (active) |
| O=C(O)C1CCN(c2ccc([N+](=O)[O-])cc2[N+](=O)[O-])CC1 | -34.9% (active) |
| CCn1cc(C(=O)NCc2ccc3c(c2)OCO3)c2cc(OC)c(OC)cc2c1=O | -40.7% (active) |
| CSc1ccccc1NC(=O)CCS(=O)(=O)c1nc(-c2cccs2)cc(C(F)(F)F)n1 | 2.34% (inactive) |
| CCOc1ccc(Br)cc1CSC(=N)N | 2.93% (inactive) |
| c1ccc(-c2cc3c(NCC4COc5ccccc5O4)ncnc3s2)cc1 (stereo not drawn) | -18.9% (inactive) |
| COc1cccc(Cn2cc(/C=N/NC(=O)c3cc(O)cc(O)c3)c3ccccc32)c1 | 3.21% (inactive) |
| Cc1cc(-c2ccc(S(=O)(=O)N3CCc4ccccc4C3)s2)on1 | -15.7% (inactive) |
| COc1cc(Cl)c(S(=O)(=O)N2CCN(Cc3ccc4c(c3)OCO4)CC2)cc1Cl | 4.53% (inactive) |
| Cc1ccc(NC(=O)CCCNC(=O)c2ccc(Cl)cc2)cc1S(=O)(=O)N1CCOCC1 | -36.7% (active) |
| COc1cccc(N=C2SC(C(=O)Nc3cccc(Cl)c3)CC(=O)N2C)c1 (stereo not drawn) | -65.2% (active) |
| CCc1ccccc1NC(=O)CSc1nnc(-c2ccccc2)c(-c2ccccc2)n1 | 6.16% (inactive) |
| Cc1ccc2[nH]c3c(c2c1)CN(C(=O)CN1CCN(c2ccccc2)CC1)CC3 | -26.5% (inactive) |
| Cc1cccc(C(=O)NCCCN2CCCC2=O)c1 | -31.5% (active) |
| CCCN(C(=O)Cn1ncc2c([nH]c3ccc(C)cc32)c1=O)c1ccccc1C | 11.2% (inactive) |
| COc1cc2c(cc1OC)C(COc1ccc(F)cc1)N(C(=O)c1ccccc1F)CC2 (stereo not drawn) | 1.87% (inactive) |
| Cc1c(CNC2CCCCC2)c(C(=O)O)c(C)n1Cc1cccc(Cl)c1 | -7.13% (inactive) |
| Cn1nnnc1SCC(=O)Nc1ccccc1C(=O)NC1CC1 | -31.5% (active) |
| Cc1ccc(O)c(NC(=O)CCS(=O)(=O)c2nc(-c3ccc4c(c3)OCO4)cc(C(F)(F)F)n2)c1 | -20.8% (inactive) |
| CC(=O)Nc1ccc(NS(=O)(=O)c2cc(C)sc2C)cc1 | -48.1% (active) |
| Cn1c(CN2CCOCC2)nc2cc(NC(=O)c3ccc(Cl)cc3)ccc21 | -2.81% (inactive) |

| Structure (SMILES) | activity change, negative = inhibition |
| --- | --- |
| Cc1cccc2c1cnn2C(=O)CCC(=O)NC1CCCCC1 | 11.5% (inactive) |
| Cc1ccc2nc(NC3=NCN(CCc4ccccc4)CN3)nc(C)c2c1 | 8.22% (inactive) |
| O=C(Cn1c(-c2ccc(Cl)cc2)noc1=O)N1CCN(c2ccccc2F)CC1 | -13.7% (inactive) |
| O=[N+]([O-])c1cc(S(=O)(=O)CCCN2CCOCC2)ccc1F | -12.6% (inactive) |
| CCc1nn(CC(=O)NCC(C)c2ccccc2)c(=O)c2cc3occc3n12 (stereo not drawn) | -32.7% (active) |
| Cc1oc2ccc(O)c(CN3CCCCC3)c2c1C(=O)Nc1cccc(C(F)(F)F)c1 | 11.6% (inactive) |
| COc1cc(OC)c(NC(=O)N2CC3CCCN3c3ccccc32)cc1Cl (stereo not drawn) | 46.3% (inactive) |
| CC(=O)NCC(=O)N1CCC(n2nccc2NC(=O)CCCc2ccccc2)CC1 | -10.3% (inactive) |
| Cc1ccc2nc(NC(=O)C3CCN(S(=O)(=O)c4ccc5c(c4)oc(=O)n5C)CC3)sc2c1 | -9.2% (inactive) |
| COc1ccccc1C(=O)Nc1ccnn1C1CCN(Cc2cnn(C)c2)CC1 | 1.08% (inactive) |
| O=C(Nc1cccc(-c2cccc(Cl)c2)c1)C1CCN(C2CCC2)CC1 | -10% (inactive) |
| Cn1c(=O)n(Cc2c(F)cccc2Cl)c(=O)c2c1nc1n2CCN1c1ccc(F)cc1 | -4.11% (inactive) |
| CCOc1ccccc1C(=O)NCc1ccc2c(c1)CCN2C(=O)c1ccc(F)cc1 | -20.6% (inactive) |
| CN(Cc1ccccc1)C(=O)c1cn(C)c2ccc(S(=O)(=O)N(C)C3CCCCC3)cc2c1=O | -6.93% (inactive) |
| COc1ccc(C2=NOC(Cn3nc(C(=O)NCc4ccc5c(c4)OCO5)cc3-c3ccccc3)C2)cc1 (stereo not drawn) | -33.6% (active) |
| COc1ccc(N(C)C(=O)C2CCN(S(=O)(=O)c3cc(Br)cc4c3N(C(C)=O)CC4)CC2)cc1 | 6.85% (inactive) |
| Cc1c(Cl)cccc1-c1ccc(CNCCCSc2nnnn2C)o1 | -35% (active) |
| CCOc1ccc(S(=O)(=O)c2cn(Cc3ccc(OC)cc3)c3ccc(F)cc3c2=O)cc1 | -3.59% (inactive) |
| N#C/C(=C\N1CCOCC1)S(=O)(=O)c1ccc(Cl)cc1 | -41.8% (active) |
| Cc1ccccc1CNC(=O)CSc1nnc(C)c2c(C)n(-c3ccccc3)nc12 | -8.46% (inactive) |
